Assay outcomes: PubChem BioAssay, National Center for Advancing Translational Sciences (NCATS)
Hits are enriched below; roughly 2.6% of the tested compounds scored in any of these assays.
Cruzain Triton: cruzain (T. cruzi) inhibition with detergent; purified cruzain, Z-FR-AMC fluorescence, 0.01% Triton; AID 1478; Potency, µM, inactives show max response, negative = inhibition, most hits filed as inhibitors; P25779; 200,000 compounds, 0.43% hits;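 also: plate controls were neutral wells for no effect and buffer without enzyme for full effect; nearly all actives have a fitted effect of over 40% in size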
Target sequence (P25779 123-467 limits assumed): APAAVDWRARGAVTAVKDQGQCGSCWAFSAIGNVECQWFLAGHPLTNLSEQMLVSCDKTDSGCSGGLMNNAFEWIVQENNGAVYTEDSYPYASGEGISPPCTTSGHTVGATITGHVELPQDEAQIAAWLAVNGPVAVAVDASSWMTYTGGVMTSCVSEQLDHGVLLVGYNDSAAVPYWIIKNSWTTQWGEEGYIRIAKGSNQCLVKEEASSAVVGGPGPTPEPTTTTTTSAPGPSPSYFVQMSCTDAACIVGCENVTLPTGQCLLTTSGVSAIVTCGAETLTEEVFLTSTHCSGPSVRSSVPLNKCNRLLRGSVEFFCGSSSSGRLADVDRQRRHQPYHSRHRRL
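Cysteine protease activity tested under reducing, mildly acidic conditions (100 mM sodium acetate pH 5.5, 5 mM DTT) plus 0.01% Triton X-100. Cruzain 1.5 nM; substrate Z-FR-AMC 2 uM; 15 min compound preincubation at room temperature.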
Cruzain noTriton: inhibitors of Trypanosoma cruzi cruzain without detergent | P25779 | purified cruzain, Z-FR-AMC fluorescence, no detergent | Potency, µM, for inactives: max response, negative = inhibition, most hits filed as inhibitors | 200,000 compounds, 2.3% hits | AID 1476;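 also: plate controls were enzyme without inhibitor for no effect and buffer without enzyme for full effect; nearly all actives have a fitted effect of over 40% in size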
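Detergent-free condition (0.00005% Triton X-100) in acetate buffer pH 5.5 with DTT. 1.5 nM enzyme and compound were pre-mixed 15 min, then 2 uM Z-FR-AMC substrate added; reaction progress from fluorescence change between first and third reads (60 s).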
The depositor's hits bear a star; ? = inconclusive. Calls follow the shape of the dose curve; as a rule, active = well fitted curve in the direction sought with a large enough effect; inconclusive = small, poorly fitted or top-dose-only effect, or another doubt; inactive = no such curve, though single readings can be large; an effect the other way counts as inactive or inconclusive. Potency is read from the fitted curve at half-maximal effect.

SMILES | Cruzain Triton | Cruzain noTriton
COc1ccc(C(C(=O)NC2CCCC2)N(C(=O)c2ccoc2C)c2ccccc2)cc1 (configuration not stated) | -1.7% | -7.0%
CCC1=C2CC[C@H]3C(=O)N(c4ccccc4)C(=O)[C@H]3[C@H]2[C@@]2(C)C(=O)N(Cc3ccccc3)C(=O)N2C1=O | -3.5% | 1.7%
Cc1cccc(CC(=O)NCCc2csc(-c3ccc(C(F)(F)F)cc3)n2)c1 | -13.2% | ?
O=C(O)Cc1[nH]cnc1C(=O)O | 3.7% | -5.6%
O=C(CSc1ccc(Cl)cc1)Nc1ccc(-c2nc3ccccc3[nH]2)cc1 | ? | 20µM*
N#CCSc1nc2ccc(N3CCCCC3)cc2c(=O)n1Cc1ccccc1 | -0.9% | 25.1µM*
C/C(=N\NC(=O)c1ccc(Cl)cc1)c1ccc(Br)s1 | 5.3% | ?
CCC(C)C(NC(=O)OC(C)(C)C)C(=O)NC(Cc1ccccc1)C(=O)OC (configuration not stated) | -3.3% | -9.7%
CCOC(=O)c1nn(-c2ccc(OC)cc2)c(=O)c2c(N)scc12 | -13.5% | 5.8%
CCCn1c(O)c(/C=C2\C=NN=C2c2ccccc2)sc1=S | -7.2% | 5.1%
O=C(Nc1ccc(Cl)cc1)[C@@H]1[C@@H]2C(=O)N(c3ccc(Cl)cc3)C(=O)[C@@H]2[C@H]2C=CC=NN21 | -5.5% | 20µM*
Nc1cc(C(=O)OCC(=O)NC(c2ccccc2)c2ccccc2)ccc1Cl | -1.5% | 25.1µM*
Cc1ccccc1OCC(=O)N(Cc1ccc(C(C)C)cc1)C1CCS(=O)(=O)C1 (configuration not stated) | -9.4% | ?
Cc1ccc(Cl)cc1N(C)C(=O)c1sc2nc3n(c(=O)c2c1C)CCCC3 | -5.3% | -0.6%
CCOC(=O)c1sc(Nc2nc3c(F)cccc3s2)cc1C | 0.8% | 15.8µM*
Nc1c(C(=O)Nc2nc3ccccc3s2)sc2nc(-c3cccs3)ccc12 | -8.7% | 7.94µM*
CCOC(=O)c1c(C)c(-c2ccccc2)n(CC(=O)NCc2cccc(OC)c2)c1C | -1.0% | 5.6%
Nc1ccc(Sc2cc(Cl)nc(N)n2)cc1 | 6.2% | 12.6µM*
Cn1c(SCC(=O)Nc2ccccc2)nnc1-c1ccccc1 | -1.1% | -2.0%
CC(C)(C)C1CCc2c(sc(NC(=O)C3c4ccccc4Oc4ccccc43)c2C(N)=O)C1 (configuration not stated) | -8.5% | 10µM*
CN(Cc1ccccc1)C(=O)c1cc2c(s1)-c1ccc(Cl)cc1SC2 | -9.6% | -29.9%
Cc1cc(C2=NNC(=NC3CC3)SC2)c(C)n1-c1ccccc1F | -7.2% | ?
CCc1cccc(NC(=O)c2cc3c(=O)n(Cc4ccccc4)ccc3nc2C)c1 | -7.4% | ?
Nc1cc2c(nc3c4ccccc4c(N)cc3[n+]2-c2cccc3ccccc23)c2ccccc12 (tested in a mixture with another compound) | 0.3% | 1.26µM*
COC(=O)C(Cc1ccccc1)NC(=O)C(CC(C)C)NC(=O)OC(C)(C)C (configuration not stated) | 15.8µM* | 31.6µM*
SMILES | Cruzain Triton | Cruzain noTriton
O=C(Nc1ccc(Cl)cc1)[C@@H]1[C@@H]2C(=O)N(c3ccc(Cl)cc3Cl)C(=O)[C@@H]2[C@H]2C=CC=NN21 | -5.3% | 15.8µM*
CC(CCC(=O)O)C1CCC2C3CC(O)[C@@H]4CC(O)CC[C@]4(C)C3CC[C@@]12C (some centres not stated) | 5.7% | ?
O=C(CCN1C(=O)/C(=C\c2cccs2)SC1=S)Nc1nccs1 | -6.0% | -1.6%
CN(Cc1ccc(F)cc1)S(=O)(=O)c1nnc(NC(=O)c2ccc(F)cc2)s1 | -2.7% | 15.8µM*
CCN(c1ccccc1C)S(=O)(=O)c1nnc(NC(=O)c2ccc(OC)c(OC)c2)s1 | -1.0% | -5.9%
Cc1ccc(CNC(=O)CS(=O)(=O)Cc2nc(-c3ccccc3C)oc2C)cc1 | -1.5% | 9.9%
Cc1ccc(-c2noc(CCC(=O)Nc3ccc(C)cn3)n2)cc1 | 0.5% | 25.1µM*
COc1ccc(NC(=O)NC2COc3ccccc3C2)cc1Cl (configuration not stated) | -0.2% | -6.7%
Cc1ccc(C(=O)CNc2cccc(Cl)c2)cc1 | -0.5% | -23.0%
CC(C)CN(Cc1c(O)ccc2c3c(c(=O)oc12)CCC3)CC(C)C | 28.2µM* | -99.4%
O=C(NC(=O)c1cccc(F)c1)Nc1ccc(-c2cc(C(F)(F)F)nn2-c2ccccc2)cc1 | -1.1% | -0.4%
Cc1cc2ccccc2n1CCNC(=O)C1CCCC1 | 4.1% | -5.9%
Cc1ccc2nc(-c3ccc(NC(=O)COC(=O)c4ccc(Br)o4)cc3)sc2c1 | -0.9% | 12.6µM*
COc1cccc(CNC(=O)c2cc(S(=O)(=O)N3CCCCCC3)cn2C)c1 | -5.2% | -6.5%
Cn1nc(-c2ccccc2F)c2cc(C(=O)NCc3ccccc3Cl)sc21 | 6.0% | -5.4%
Cc1ccc(C)c(S(=O)(=O)c2nnn3c2nc(Nc2ccc(C)c(C)c2)c2ccccc23)c1 | 0.6% | -2.1%
Cc1ccc(C(=O)COC(=O)c2cc(-c3cccs3)nc3ccccc23)cc1 | -7.9% | ?
COc1ccc2c(c1)CC(C(=O)NCCc1ccc(S(N)(=O)=O)cc1)CO2 (configuration not stated) | -1.7% | ?
COc1ccc(C(=O)NCc2ccc3c(c2)CCN3C(=O)c2ccccc2)cc1 | -1.1% | 14.2%
CCOC(=O)Cn1nc(-c2ccccc2)nc1-c1ccccc1 | -3.2% | 3.8%
c1cc2cn[nH]c2cc1NC1CCCCCC1 | -4.2% | -8.0%
CCN1CCN(C(c2ccc(SC)cc2)c2c(O)cc(C)n(Cc3ccco3)c2=O)CC1 (configuration not stated) | 0.6% | ?
CCn1c2c(c(=O)n3ncc(C(=O)Nc4cccc(Cl)c4C)c13)CN(Cc1ccc(OC)cc1)CC2 | -7.3% | 17.8%
CSc1nsc(/C=C/Nc2ccc(Cl)cc2)c1C#N | -21.2% | ?
CCOc1ccc(C(=O)Nc2ccccc2OCc2cc(=O)n3ccccc3n2)cc1 | 4.3% | 24.7%
COc1ccc(/C=C2/SC(=O)N(CC(O)Cn3c4ccccc4c4ccccc43)C2=O)cc1 (configuration not stated) | -4.5% | 10µM*
COc1ccc(-c2noc(CN(C(=O)COc3cc(C)c(Br)c(C)c3)C(C)C)n2)cc1 | 1.3% | 30.1%
